Measured values as given in ChEMBL document CHEMBL4513141, “CO-ADD screening of NIH (USA) - Clinical Collection” (2021).
Entries with a potency or affinity are not part of this list.

What was measured:
Klebsiella pneumoniae = settings: Concentration 20 uM; ASSAY_TEST Inhibition of Bacterial Growth; detection method Absorption (OD600); MEDIA CAMHB; plate type 384well; NBS; CORNING #3640; time 18 hr
Candida albicans = settings: 20 µM
Cryptococcus neoformans = settings: Concentration 20 uM; ASSAY_TEST Inhibition of Fungal Growth; detection method Resazurin; Absorption (OD600-OD570); plate type 384well; NBS; CORNING #3640

SMILES	Inhibition (Klebsiella pneumoniae) [%]	Inhibition (Candida albicans) [%]	Inhibition (Cryptococcus neoformans) [%]
CC(C)c1cccc(C(C)C)c1O [PROPOFOL]	12.14	2.62	-1.51
CC(=O)OC1C([N+]2(C)CCCCC2)C[C@H]2C3CC[C@H]4C[C@H](OC(C)=O)C([N+]5(C)CCCCC5)CC4(C)[C@H]3CCC12C.[Br-].[Br-] (some centres not stated)	10.46	-0.59	-9.01
Cl.N=C(N)NC(=O)c1nc(Cl)c(N)nc1N.O.O [AMILORIDE HYDROCHLORIDE]	12.19	4.98	-6.3
CNS(=O)(=O)Cc1ccc2[nH]cc(CCN(C)C)c2c1.O=C(O)CCC(=O)O [SUMATRIPTAN SUCCINATE]	9.24	4.97	-9.65
CN1CCC[C@H]1c1cccnc1 [NICOTINE]	-4.81	1.61	-2.7
COCCCOc1ccnc(C[S+]([O-])c2nc3ccccc3[nH]2)c1C (configuration not stated) [RABEPRAZOLE]	14.6	5.74	-21.21
C[C@]12CC[C@H]3[C@@H](CCC4=CC(=O)CC[C@@]43C)[C@@H]1CC[C@@H]2O [TESTOSTERONE]	3.5		1.59
COC(=O)C1=C(C)NC(C)=C(C(=O)OC)C1c1ccccc1[N+](=O)[O-] [NIFEDIPINE]	22.28	4.72	-4.99
C=C(C)CN1CC[C@]23c4c5ccc(O)c4O[C@H]2c2[nH]c4ccccc4c2C[C@@]3(O)C1C5.Cl.O	12.32	1.9	-7.24
CN(C)C(=O)C(CCN1CCC(O)(c2ccc(Cl)cc2)CC1)(c1ccccc1)c1ccccc1.Cl [LOPERAMIDE HYDROCHLORIDE]	11.49	2.32	-15.04
CCCCCNC(=N)N/N=C/c1c[nH]c2ccc(OC)cc12.O=C(O)/C=C\C(=O)O [TEGASEROD MALEATE]	6.68	0.86	-67.8
C#C[C@]1(OC(C)=O)CC[C@H]2[C@@H]3CCC4=CC(=O)CC[C@@H]4[C@H]3CC[C@@]21C [NORETHINDRONE ACETATE]	-0.71	6.32	-4.57
CNC(=O)Oc1ccc2c(c1)[C@]1(C)CCN(C)C1N2C.CNC(=O)Oc1ccc2c(c1)[C@]1(C)CCN(C)C1N2C.O=S(=O)(O)O (some centres not stated)	13.28	2.24	-6.96
CC(COc1ccccc1)N(CCCl)Cc1ccccc1.Cl (configuration not stated) [PHENOXYBENZAMINE HYDROCHLORIDE]	17.18	4.97	-10.83
CC(=O)OCC[N+](C)(C)C.[Cl-] [ACETYLCHOLINE CHLORIDE]	16.59	1.39	-1.88
COC(=O)N1CCN(C(=O)Cc2ccc(Cl)c(Cl)c2)C(CN2CCCC2)C1.O=C(O)/C=C/C(=O)O (configuration not stated)	6.19	2.42	-1.96
